Molecules are shown by their SMILES. Several values for one entry are separate records, joined by “and”; a condition that tells them apart may be missing. Equal entries are not always repeated. Results filed as inconclusive are left out. More than one record can exist for a structure, and the calls need not agree. Activity calls are given as the source filed them. Rule for the calls: active = hit-call score of the fitted dose curve at least 0.9, where 1 is the maximum; inconclusive = response in the unintended direction; inactive = score below 0.9.

Sequence of Retinoic acid receptor RXR-alpha (Homo sapiens) (P19793 whole entry, looked up, the tested form may be a part): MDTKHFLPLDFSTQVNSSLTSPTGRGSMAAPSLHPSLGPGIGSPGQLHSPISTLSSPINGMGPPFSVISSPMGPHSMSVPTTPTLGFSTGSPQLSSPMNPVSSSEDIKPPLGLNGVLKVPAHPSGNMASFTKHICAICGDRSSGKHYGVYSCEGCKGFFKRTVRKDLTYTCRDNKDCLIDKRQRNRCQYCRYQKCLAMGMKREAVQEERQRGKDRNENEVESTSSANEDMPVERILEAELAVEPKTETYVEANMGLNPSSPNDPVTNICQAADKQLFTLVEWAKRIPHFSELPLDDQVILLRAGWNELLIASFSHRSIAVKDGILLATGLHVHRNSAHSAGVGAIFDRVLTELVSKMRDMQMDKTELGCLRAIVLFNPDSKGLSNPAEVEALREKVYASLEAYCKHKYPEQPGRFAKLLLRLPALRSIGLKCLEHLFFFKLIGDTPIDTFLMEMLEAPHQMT

The target in this assay is Retinoic acid receptor RXR-alpha (Homo sapiens) (UniProt P19793). The assay is described as follows: OT_NURR1_NURR1RXRa_1440: Odyssey Thera (OT) 24-hour HEK293T Protein Complementation Assay for Nurr1/retinoid X receptor (RXR) (AID 2283386). Here is the method:
OT_NURR1_NURR1RXRa_1440 is a cell-based assay that uses HEK293T, a human kidney cell line, with measurements taken at 24 hours after chemical dosing in a 384-well plate.OT_NURR1_NURR1RXRa_1440 is one of one assay component(s) measured or calculated from the OT_NURR1_NURR1RXRa_1440 assay. It is designed to make measurements of protein fragment complementation, a form of binding reporter, as detected with fluorescence intensity signals by Protein-fragment Complementation technology.Data from the assay component OT_NURR1_NURR1RXRa_1440 was analyzed into 1 assay endpoint. This assay endpoint, OT_NURR1_NURR1RXRa_1440, was analyzed in the positive analysis fitting direction relative to DMSO as the negative control and baseline of activity. Using a type of binding reporter, measures of receptor for gain-of-signal activity can be used to understand the binding at the pathway-level as they relate to the gene RXRA. Furthermore, this assay endpoint can be referred to as a primary readout, because the performed assay has only produced 1 assay endpoint. To generalize the intended target to other relatable targets, this assay endpoint is annotated to the nuclear receptor intended target family, where the subfamily is non-steroidal.
Protein-fragment complementation assay, or PCA, is a method for the identification and quantification of protein-protein interactions. In the PCA, the proteins of interest ("bait" and "prey") are each covalently linked to fragments of a third protein (e.g. DHFR, which acts as a "reporter"). Interaction between the bait and the prey proteins brings the fragments of the reporter protein in close proximity to allow them to form a functional reporter protein whose activity can be measured.
By AC50 is commonly meant the concentration at which the activity in the assay is half-maximal. In the case of `C=CCC1=C(C)[C@@H](OC(=O)[C@@H]2[C@@H](C=C(C)C)C2(C)C)CC1=O`, the compound was classed as inactive and the AC50 is 80.6 µM (active). On the same counts, the results for `C#CCOS(=O)OC1CCCCC1Oc1ccc(C(C)(C)C)cc1` (stereo not given) are “inactive” and 31.6 µM (active). On to `COP(N)(=O)SC` (stereo not given), for which the outcome was inactive.

In the case of `C=CCC1=C(C)C(OC(=O)C2C(C=C(C)C)C2(C)C)CC1=O` (stereo not given), the call was inactive; the AC50 is 84.5 µM (active) and 83.5 µM (active). As to `Oc1ccccc1-c1ccccc1`, the compound was called inactive.

As to `CCc1nn(C)c(C(=O)NCc2ccc(C(C)(C)C)cc2)c1Cl`, the AC50 is 11.6 µM (active).

As to `CCOP(=S)(OCC)SCn1c(=O)oc2cc(Cl)ccc21`, the outcome was inactive.

As for `Fc1ccc(Oc2ccnc3cc(Cl)cc(Cl)c23)cc1`, the AC50 is 70.8 µM (active) and 65.4 µM (active). `CCOC(=O)C(Cl)Cc1cc(-n2nc(C)n(C(F)F)c2=O)c(F)cc1Cl` (stereo not given): the call was inactive. Still for that read-out and setting: under `COC(=O)C=C(C)OP(=O)(OC)OC` stands “inactive”; under `CC(C)C1(C)N=C(c2nc3ccccc3cc2C(=O)O)NC1=O` (stereo not given), “inactive”.

For `CC(C)Oc1cc(-n2nc(C(C)(C)C)oc2=O)c(Cl)cc1Cl`, the outcome was inactive and the AC50 was 74.7 µM (active). Turning to `N#Cc1nn(-c2c(Cl)cc(C(F)(F)F)cc2Cl)c(N)c1S(=O)C(F)(F)F` (stereo not given), the call was inactive.

For `CC(C)(C)c1ccc(CSc2cnn(C(C)(C)C)c(=O)c2Cl)cc1`, the outcome was inactive. On the same count and under the same terms, the result for `COc1ccc(C(c2ccc(OC)cc2)C(Cl)(Cl)Cl)cc1` reads “inactive”; that for `Cc1cc(Cl)ccc1OCC(=O)O`, “inactive”; that for `OC(c1ccc(Cl)cc1)(c1cncnc1)c1ccccc1Cl` (stereo not given), “inactive”. On the same count and under the same terms, under `CCCCC(CC)COC(=O)c1ccccc1C(=O)OCC(CC)CCCC` (stereo not given) stands “inactive”; under `CCOc1cc(Oc2ccc(C(F)(F)F)cc2Cl)ccc1[N+](=O)[O-]`, “inactive”. As to `CCCCNC(=O)OCC#CI`, the AC50 was 11.7 µM (active). Turning to `Cc1ccc(-c2c(Cl)nc(C#N)n2S(=O)(=O)N(C)C)cc1`, the call was inactive.

Regarding `C=CC1(C)OC(=O)N(c2cc(Cl)cc(Cl)c2)C1=O` (stereo not given), the compound was called inactive. The same measure, in the same setting: under `CCNc1nc(Cl)nc(NC(C)C)n1` stands “inactive”; under `O=C(O)COc1nc(Cl)c(Cl)cc1Cl`, “inactive”. On the same count and under the same terms, under `CNC(=S)S` stands “inactive”; under `COC(=O)c1ccccc1C(=O)OC`, “inactive”; under `CNC(=O)ON=CC(C)(C)SC`, “inactive”.

As to `CCCCOC(=O)c1ccccc1C(=O)OCCCC`, the result was inactive. On the same count and under the same terms, the result for `COP(=S)(OC)Oc1nc(Cl)c(Cl)cc1Cl` reads “inactive”; that for `CCON=C(CC)C1=C(O)CC(c2c(C)cc(C)cc2C)CC1=O` (stereo not given), “inactive”; that for `COC(=O)N(OC)c1ccccc1COc1ccn(-c2ccc(Cl)cc2)n1`, “inactive”. Still for that read-out and setting: the result for `O=C(O)c1nc(Cl)ccc1Cl` reads “inactive”; that for `CCNc1nc(Cl)nc(NCC)n1`, “inactive”; that for `COc1nc(NC(C)C)nc(NC(C)C)n1`, “inactive”. Same read-out and setting: under `CC1=C(C(=O)Nc2ccccc2)SCCO1` stands “inactive”. As for `CC(Oc1ccc(Cl)cc1Cl)C(=O)O` (stereo not given), the call was inactive.

Source of the values: PubChem BioAssay (EPA / NIEHS).
